# Bioassay records as filed in PubChem BioAssay.
# Sampled rows, rich in hits. Any-hit rate of the full collection: about 3.5%.
# Anthrax LF prot = blocks Bacillus anthracis lethal factor protease | multiplex microsphere protease cleavage assay, LF | inhibition, % at 10 µM | 360,000 compounds, 0.12% hits | AID 588501; further: plate controls were buffer without enzyme for full effect and enzyme alone for no effect
# 3CLpro inhibitor = SARS-CoV 3CLpro protease inhibition. 290,000 compounds, 0.14% hits. recombinant SARS-CoV 3CLpro, quenched FRET peptide cleavage. inhibition, % at 6 µM. P0C6X7. AID 1706; in the data active means inhibition above about 12%
# BoNT-F LC inh = inhibitors of Botulinum neurotoxin F light chain protease; Multiplex microsphere protease cleavage assay, flow cytometry; inhibition, % at 10 µM; 360,000 compounds, 0.22% hits; in the data active means inhibition above about 35%, passing the limit was not always enough; inconclusive means no clear call, values can overlap the other calls; further: plate controls were buffer without enzyme for full effect and enzyme alone for no effect
# Bead autofluor = compound fluorescence in toxin protease inhibitor counterscreen | compound autofluorescence counterscreen, microsphere flow cytometry; stronger effect = higher value | fluorescence intensity (no concentration beside the values) | 360,000 compounds, 3.1% hits; in the data active means fluorescence intensity above about 16000; inconclusive means no clear call, values can overlap the other calls
# BoNT A protease = inhibitors of Botulinum neurotoxin A light chain protease; inhibition, % at 10 µM; 360,000 compounds, 0.17% hits; multiplex microsphere protease substrate cleavage, flow cytometry; further: plate controls were buffer without enzyme for full effect and enzyme alone for no effect
# Active calls of the source: *; ? = inconclusive; nt = no result given. Unless noted, no stated cut-off is given here; in the data, active means inhibition above about 30%; inconclusive means no clear call, values can overlap the other calls; inactive means below that.
SMILES,Anthrax LF prot,3CLpro inhibitor,BoNT-F LC inh,Bead autofluor,BoNT A protease
COC(=O)Nc1sccc1C(=O)Nc1sccc1C(=O)OC,-2.7,-0.7,1.9,7544,1.5
CCN1CCCC1Cn1cnc2c([nH]c3ccc(C)cc32)c1=O (centres undefined),0.4,0.1,0.1,5129,-1.2
COc1cc(CC(NC(C)=O)C(=O)NC2CCN(C(=O)c3cc(OC)c(OC)c(OC)c3)CC2)cc(OC)c1 (centres undefined),-0.5,9.1,-4.4,3212,-0.5
COCCn1c(=S)[nH]c2cc(C(=O)N3CCC(C(N)=O)(N4CCCCC4)CC3)ccc2c1=O,-6.6,2.1,3.1,22116*,2.6
COC(=O)c1ccc(NC(=O)C[n+]2ccccc2C)cc1,5.3,5.5,-32.3,4007,-1.0
O=C(Oc1ccc(-c2ccccc2)cc1)N1CCOCC1,0.3,0.7,-1.7,21166*,?
Cn1nc(-c2ccc(N3CCOCC3)c(NS(=O)(=O)c3ccccc3)c2)c2ccccc2c1=O,-1.1,-2.3,-5.2,22480*,-6.9
CCCc1cc(=O)oc2cc(OCC(=O)N(C)C)c(Cl)cc12,-1.8,-1.8,-6.1,2482,-0.3
CCC(C)NC(=O)c1ccc(CS(=O)(=O)Cc2ccc(Cl)cc2)o1 (centres undefined),-1.8,3.9,-6.2,23433*,-3.5
O=C(COC(=O)c1ccc(CSc2ccc(Cl)cc2)cc1)Nc1ccccc1,-0.9,0.0,-4.1,2045,0.2
COc1ccc(S(=O)(=O)NCc2ccccn2)cc1NC(=O)c1ccccc1,-5.7,-6.8,-5.0,6310,-2.5
O=C(Nc1ccccc1F)c1cc2nc(C(F)F)cc(C(F)F)n2n1,-1.7,-1.1,-7.2,21540*,-6.4
COC(=O)NC1CSCC1OC(=O)CN1C(=O)c2ccccc2C1=O (centres undefined),-1.4,-4.5,-2.5,20984*,-1.9
CCC(C)NC(=O)c1ccccc1NC(=O)CN(c1ccc(OC)cc1)S(C)(=O)=O (centres undefined),0.4,-4.4,-0.7,23469*,-0.4
Cc1ccc(-c2csc(N)n2)s1,-0.1,-3.4,-1.4,20327*,-1.8
Cc1nn(Cc2ccc(C(=O)Nc3ccccc3C(F)(F)F)o2)c(C)c1Br,-2.5,2.8,-1.4,23948*,-0.4
Cc1ccc(-c2nc(CS(=O)CC(=O)N3CCC4(CC3)OCCO4)c(C)o2)cc1 (centres undefined),0.0,-6.9,2.3,21619*,0.3
COc1ccc(C)cc1NC(=O)COCC(=O)O,-0.5,-0.5,-0.3,20410*,0.5
N#CCP(=S)(c1ccccc1)c1ccccc1,2.1,5.3,-5.9,2025,0.0
CSc1ccc(/C=C/C(=O)c2c(O)cc(C)oc2=O)cc1,-2.1,-4.8,45.1*,4310,-2.5
O=C(CSc1ncnc2nc[nH]c12)N1CCN(c2ccc(Cl)cc2)CC1,-4.0,3.5,2.7,16576*,-0.1
CCOC(=O)C1CCCN(C(=O)c2ccc3c(=O)n(CCOC)c(=S)[nH]c3c2)C1 (centres undefined),-0.8,-0.2,0.6,20489*,0.6
Cc1c(OC(C(=O)O)c2ccccc2)ccc2c3c(c(=O)oc12)CCC3 (centres undefined),-6.2,4.3,24.9,3577,0.5
Cc1ccc(O)c(NC(=S)NC(=O)c2ccccc2Cl)c1,2.2,7.3,38.1*,4657,2.8
N#C/C(=C\c1cc(Cl)ccc1O)C(=O)NC1CCCCC1,-2.9,-6.3,1.4,10719,-0.2
SMILES,Anthrax LF prot,3CLpro inhibitor,BoNT-F LC inh,Bead autofluor,BoNT A protease
COc1ccc(CN(C(=S)Nc2ccccc2)C2CC(=O)N(c3ccccc3)C2=O)cc1 (centres undefined),-2.4,0.8,-2.9,11190,-1.1
CCc1ccc(C2=NN(S(C)(=O)=O)C(c3cccs3)C2)cc1 (centres undefined),-3.4,4.8,2.2,19673*,-1.5
c1ccc(-c2nc(-n3ccnc3)nc(-n3ccnc3)n2)cc1,-12.8,-2.5,-2.6,5287,0.3
CN(c1ccccc1)S(=O)(=O)c1ccc(NC(=S)Nc2ccccc2)cc1,-1.2,2.6,1.8,9842,-0.3
COc1cccc(O)c1CN1CCCC(C(=O)c2cccc(C(F)(F)F)c2)C1 (centres undefined),-5.2,-6.1,0.6,4196,-0.2
O=C(COC(=O)[C@H](Cc1c[nH]c2ccccc12)NC(=O)c1ccc(Cl)cc1)Nc1ccc2c(c1)OCO2,-3.3,0.6,1.9,21349*,3.4
O=C(Nc1ccccn1)c1ccc2ccccc2c1O,-23.5,-6.3,-10.1,3050,-1.7
CCSc1nnc([C@@H](NC(=O)OC(C)(C)C)C(C)C)o1,6.8,-0.6,?,3526,0.2
CC(C)CCNC(=O)C(=O)NCCC1=CCCCC1,-0.7,0.2,3.0,2157,-0.3
COc1ccc(C2SCC(=O)Nc3c2c(=O)[nH]n3C2CCCCCC2)cc1 (centres undefined),-6.1,1.3,-6.4,5946,-0.1
Cc1ccc(/C=C2/C(=O)NC(=O)N(CC3CCCO3)C2=O)s1 (centres undefined),1.2,0.9,2.3,2252,-0.3
COCCn1c(SC(C)C(=O)NC2CCCCC2C)nc2ccccc2c1=O (centres undefined),6.1,nt,9.3,4207,1.7
COc1cc(C(O)P(=O)(OC2CCCCC2)c2ccc(N(C)C)cc2)cc(OC)c1OC (centres undefined),-3.2,0.7,-4.1,16951*,-1.6
CC(=O)c1c(C)cc(C)c(CSc2nnc(-c3ccco3)o2)c1C,-3.6,1.8,1.6,19958*,1.8
CC(C)C(=O)Nc1ccnc(-c2cccnc2)n1,-0.1,0.3,0.8,22732*,0.5
CS(=O)(=O)N1CCN(C(=O)c2c(F)cccc2F)CC1,-0.7,3.1,-2.8,23941*,-1.4
COC(=O)CNC(=O)CNC(=O)c1nn(-c2ccc(OC)c(Cl)c2)c(=O)c2ccccc12,-1.1,5.2,-23.7,3532,-0.6
CC(C)Oc1ccc(S(=O)(=O)N2CCCCC2)cc1NC(=O)CN1CCCC1c1cccs1 (centres undefined),-2.4,nt,-2.6,9519,-1.3
CNc1nc(-c2ccccc2)nnc1C(F)(F)F,-1.7,2.9,0.4,22123*,?
O=C(OCc1nc2ccc(Cl)cc2n1CCO)c1ccccc1C(=O)c1ccccc1,1.8,0.8,-13.3,2550,1.9
CCN(CC)S(=O)(=O)c1cc(C(=O)OC)ccc1Cl,-3.9,0.8,-3.6,20925*,-0.7
O=C(CCNC(=O)c1ccc([N+](=O)[O-])cc1)Nc1nc2ccccc2[nH]1,-1.3,nt,-3.3,5455,1.4
O=C(Nc1ccccc1C(F)(F)F)N1CCN(c2ccc3nncn3n2)CC1,-3.9,-0.6,-3.7,20519*,-1.9
O=C(CSc1nnc2c(n1)[nH]c1ccccc12)Nc1ccc2c(c1)OCO2,-3.1,-4.2,0.3,21923*,?
Cc1cc(C)c2nc(N3CCN(C)CC3)c(C#N)cc2c1,1.9,0.8,-0.8,8253,1.9
Cc1ccc(S(=O)(=O)NCCCCCCNS(=O)(=O)c2ccc(C)cc2)cc1,-0.4,nt,-2.0,3750,-0.1
COC(=O)c1cnc(SCc2ccc(Cl)cc2)n1C,5.2,4.9,-0.6,4783,-0.8
